Data as given in PubChem BioAssay (NCATS).
Results filed as inconclusive are left out. A number with no mark means an inactive call. The source made the active and inactive calls. The call rests on the fitted dose curve; in most records, active means well fitted cell-killing curve with a large enough effect; inconclusive means small, poorly fitted or top-dose-only effect; inactive means flat fitted curve, though single readings scatter.

experiment: qHTS of pediatric cancer cell lines to identify multiple opportunities for drug repurposing: Confirmatory screen for SK-N-SH cells (AID 1347129); settings: SK-N-SH neuroblastoma cell viability; series mostly up to 46.1 µM; activity change, negative = cytotoxic: at the top concentration;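 further: cells exposed to compound for 48 h before viability read; nearly all actives have a fitted effect of over 60% in size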
From the text: Drug repurposing or repositioning has been offered as a strategy for drug development in oncology programs. This approach has special potential for childhood cancers and other rare or orphan diseases, where the expected return on new drug development has been a disincentive to pharmaceuticals.
In this project we exploit the poly-pharmacology of drugs to discover new indications via phenotypic screening of a panel of 19 well-characterized cell lines derived from solid tumors seen in children and adolescents. The goal is to identify approved drugs with previously unrecognized anticancer properties that has the potential to reveal new mechanisms and biological processes involved in carcinogenesis or drug resistance. We employed a titration-based paradigm (quantitative high-throughput screening or qHTS), where all compounds were tested at multiple concentrations for their effect on cell viability. Concentration-response curves (CRCs) were derived directly from the primary screen, and both potency and efficacy values were used to identify compounds with robust bioactivity profiles. We screened the NIH Chemical Genomics Center (NCGC) Pharmaceutical Collection (NPC) and Mechanism Interrogation Plate (MIPE) small molecule collections of approved and investigational compounds against these cell lines; and measured metabolically active cells after 48 hours of compound treatment as a proxy for cell viability.
Assay Submitter: Nathalia J. Martinez, National Center for Advancing Translational Sciences, National Institutes of Health, Rockville, MD, USA; email: natalia.martinez@nih.gov
[1] Shen, M et al. Quantitative high-throughput phenotypic screening of pediatric cancer cell lines identifies multiple opportunities for drug repurposing. Oncotarget 2017 Dec 19;9(4):4758-4772. PMID 29435139.
The cells were obtained from University of North Carolina (UNC), Pediatric Preclinical Testing Program (PPT), and Coriell Institute (CI).
qHTS cell viability assay:
Cells were assayed in growth media at a density of 500-1,000 cells/well. Five microliters of cells were dispensed into 1,536-well, white, solid-bottom, TC-treated plates (Greiner Bio One) using a multidrop dispenser and incubated at 37 degrees C, 5% CO2, under a humidified atmosphere for 5 hours. Twenty-three nanoliters of compounds and controls (neutral control DMSO or positive control bortezomib at final concentration of 2.3 µM) were subsequently transferred by Kalypsys pintool. For primary screens, the MIPE collection was tested at 11-point dilutions (final concentrations range from 0.78 nM to 46 µM) and the NPC collection at 8-point dilutions (final concentrations range from 0.59 nM to 46 µM). Compounds tested in follow-up screens were assayed at 11-point dilutions. Cells were incubated for 48 hours, followed by addition of 3 µL of CellTiter-Glo (Promega). After a 15 min incubation at room temperature, samples were analyzed for luminescence intensity using a ViewLux High-throughput CCD imager equipped with clear filters.
Potency means the concentration at half of the fitted maximal effect.

| SMILES | Potency | activity change, negative = cytotoxic |
| --- | --- | --- |
| CC(=O)[O][Hg][c]1ccccc1 | 2.64 µM (active) | – |
| Cc1ccccc1-n1c(Cn2ncc3c(N)ncnc32)nc2cccc(C)c2c1=O | – | -4.67% |
| O=C1C(I)=CC(=C(c2cc(I)c(O)c(I)c2)c2ccccc2C(=O)O)C=C1I | – | 7.09% |
| CC(C)N[C@@H]1CCn2c(=O)[nH]c3cccc(c32)[C@@H]1O | – | -0.496% |
| C[C@@]12OC(=O)[C@]1([C@@H](O)[C@@H]1C=CCCC1)NC(=O)[C@H]2CCCl | 2.35 µM (active) | – |
| CS(=O)(=O)c1ccc(C(=O)C2C(=O)CCCC2=O)c([N+](=O)[O-])c1 | – | 12.8% [at 97.6 µM] |
| O=c1[nH]c2ccc(Cl)cc2c(N[C@@H]2CN3CCC2CC3)c1-c1nc2ccccc2[nH]1 | 5.26 µM (active) | – |
| COC1=CC(C)=C[C@@H](C)[C@@H](O)[C@@H](C)CC(C)=CC=C[C@H](OC)[C@H]([C@@H](C)[C@@H](O)[C@H](C)[C@@]2(O)C[C@@H](O)[C@H](C)[C@@H](C(C)C)O2)OC1=O | – | -1.56% |
| COc1ccc(C(=O)c2c(C)n(CCN3CCOCC3)c3cc(I)ccc23)cc1 | – | -35.7% |
| CC[C@@]1(O)C(=O)OCc2c1cc1n(c2=O)Cc2cc3ccccc3nc2-1 | 2.09 µM (active) | – |
| COc1cc([C@@H]2c3cc4c(cc3[C@@H](O)C3COC(=O)C32)OCO4)cc(OC)c1O (stereo not given in full) | – | -1.24% |
| CO[C@H]1CCC(O[C@H]2C[C@H]([C@]3(C)CC[C@]4(C[C@H](O)[C@@H](C)[C@@H]([C@@H](C)C=C(C)C(=O)[C@H](C)C[C@H](C)C(=O)O)O4)O3)O[C@]3(O[C@@H]([C@H]4O[C@@](O)(CO)[C@H](C)C[C@H]4C)C[C@H]3C)[C@H]2C)O[C@H]1C (stereo not given in full) | 5.26 µM (active) | – |
| C=CCON=C(C[C@H]1O[C@@H]2O[C@]3(C)CC[C@@H]4[C@H](C)CC[C@@H]([C@H]1C)[C@@]24OO3)[C@H]1O[C@@H]2O[C@]3(C)CC[C@H]4[C@H](C)CC[C@@H]([C@@H]1C)[C@@]24OO3 | – | 9.54% |
| O=C(O)CCCOc1ccc(Cl)cc1Cl | – | -16.2% [at 97.6 µM] |
| C[C@@H]1CC[C@@]2(OC1)O[C@H]1C[C@H]3[C@@H]4CC=C5C[C@@H](O[C@@H]6O[C@H](CO)[C@@H](O[C@@H]7O[C@@H](C)[C@H](O)[C@@H](O)[C@@H]7O)[C@H](O)[C@@H]6O[C@@H]6O[C@@H](C)[C@H](O)[C@@H](O)[C@@H]6O)CC[C@]5(C)[C@@H]4CC[C@]3(C)[C@@H]1[C@H]2C | 16.6 µM (active) | – |
| CC(C)(O)C=CC(=O)[C@](C)(O)[C@H]1[C@H](O)C[C@]2(C)[C@@H]3CC=C4[C@@H](C=C(O)C(=O)C4(C)C)[C@]3(C)C(=O)C[C@@]12C | 0.264 µM (active) | – |
| CC(C)[C@]12O[C@@H]1[C@@H]1O[C@]13[C@]1(O[C@H]1C[C@@H]1C4=C(CC[C@@]13C)C(=O)OC4)[C@H]2O | 0.148 µM (active) | – |
| Cc1[nH]nc2ccc(-c3cncc(OC[C@@H](N)Cc4c[nH]c5ccccc45)c3)cc12 | 2.96 µM (active) | – |
| CC=C(C)C(=O)O[C@H]1C(C)=C2[C@@H]3OC(=O)[C@@](C)(O)[C@@]3(O)[C@@H](OC(=O)CCC)C[C@](C)(OC(C)=O)[C@@H]2[C@@H]1OC(=O)CCCCCCC | – | -2.26% |
| O=C(O)COc1nc(Cl)c(Cl)cc1Cl | – | 0.193% [at 97.6 µM] |
| CC1=C(O)C(=O)C=C2C1=CC=C1[C@@]2(C)CC[C@@]2(C)[C@@H]3C[C@](C)(C(=O)O)CC[C@]3(C)CC[C@]12C | 2.96 µM (active) | – |
| C[C@]12Cc3cn[nH]c3C[C@@H]1CC[C@@H]1[C@H]2CC[C@@]2(C)[C@H]1CC[C@]2(C)O | – | 2.23% |
| CCC(=O)OC1CCC2C3CCC4=CC(=O)CC[C@@]4(C)C3CC[C@]12C (stereo not given in full) | – | 4.79% |
| O=[N+]([O-])c1c(Cl)c(Cl)cc(Cl)c1Cl | – | -2.42% [at 97.6 µM] |
| Cc1ccccc1-n1c(Cn2cnc3c(N)ncnc32)nc2cccc(C)c2c1=O | – | -16.4% |
| CCCCCC[C@H]1C(=O)O[C@H](C)[C@H](NC(=O)c2cccc(NC=O)c2O)C(=O)O[C@@H](C)[C@@H]1OC(=O)CC(C)C | 9.35 µM (active) | – |
| S=C(SSC(=S)N1CCCCC1)N1CCCCC1 | – | 8.05% |
| C[C@H]1CCCC=CC2C[C@H](O)C[C@@H]2[C@H](O)C=CC(=O)O1 (stereo not given in full) | 0.132 µM (active) | – |
| CCCN1CCO[C@@H]2c3cc(O)ccc3OC[C@@H]21 | – | -0.614% |
| CC(C)(C)C(O)C(Oc1ccc(Cl)cc1)n1cncn1 (stereo not given) | – | -1.19% [at 97.6 µM] |
